# Laboratory results as given in PubChem BioAssay AID1159580 (chemical genetic matrix, 2015).
# Out of some 5,500 compounds screened, about 2,000 (36%) were called active. About 18% were inconclusive and are not listed. This is one part of the list. A number with no mark means an inactive call. No stated cut-off is given here; in the data, active means normalized growth mostly below about 0.91 (no sharp cut-off); inconclusive means no clear call, values can overlap the other calls; inactive means mostly above about 0.92.
# Assay: chemical genetic growth profiling, strain panel (AID 1159580);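 further: tested at 20 µM; growth read once vehicle control cultures reached saturation at 30 °C; 1 = growth at the plate median or of vehicle wells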
# Details: growth OD
# [1] = S. cerevisiae deletion strains, locus YAL013W, strain DEP1, stronger effect = lower value
# [2] = S. cerevisiae deletion strains, locus YAL040C, strain CLN3, stronger effect = lower value
# [3] = S. cerevisiae deletion strains, locus YCL061C, strain MRC1 (second series), stronger effect = lower value
# [4] = S. cerevisiae deletion strains, locus YDR150W, strain NUM1, stronger effect = lower value
# [5] = S. cerevisiae deletion strains, locus YDR363W, strain ESC2, stronger effect = lower value
# [6] = S. cerevisiae deletion strains, locus YER002W, strain NOP16, stronger effect = lower value
# [7] = S. cerevisiae deletion strains, locus YGR078C, strain PAC10, stronger effect = lower value
# [8] = S. cerevisiae deletion strains, locus YJR075W, strain HOC1, stronger effect = lower value
# [9] = S. cerevisiae deletion strains, locus YNL175C, strain NOP13, stronger effect = lower value
# [10] = S. cerevisiae deletion strains, locus YNL197C, strain WHI3, stronger effect = lower value
# [11] = S. cerevisiae deletion strains, locus YNL224C, strain SQS1, stronger effect = lower value
# [12] = S. cerevisiae deletion strains, locus YOR083W, strain WHI5 (second series), stronger effect = lower value
# [13] = S. cerevisiae deletion strains, locus YPL055C, strain LGE1, stronger effect = lower value
# [14] = S. cerevisiae deletion strains, locus YBR229C, strain ROT2, stronger effect = lower value
# [15] = S. cerevisiae deletion strains, locus YDL101C, strain DUN1, stronger effect = lower value
# [16] = S. cerevisiae deletion strains, locus YDL134C, strain PPH21, stronger effect = lower value
# [17] = S. cerevisiae deletion strains, locus YHR030C, strain SLT2, stronger effect = lower value
# [18] = S. cerevisiae deletion strains, locus YJR043C, strain POL32, stronger effect = lower value
# [19] = S. cerevisiae deletion strains, locus YLR039C, strain RIC1, stronger effect = lower value
# [20] = S. cerevisiae deletion strains, locus YLR262C, strain YPT6, stronger effect = lower value
# [21] = S. cerevisiae deletion strains, locus YMR263W, strain SAP30, stronger effect = lower value
# [22] = S. cerevisiae deletion strains, locus YMR307W, strain GAS1, stronger effect = lower value
# [23] = S. cerevisiae deletion strains, locus YNL153C, strain GIM3, stronger effect = lower value
# [24] = S. cerevisiae deletion strains, locus YNL322C, strain KRE1, stronger effect = lower value
# [25] = S. cerevisiae deletion strains, locus YOL006C, strain TOP1, stronger effect = lower value
# [26] = S. cerevisiae deletion strains, locus YGR229C, strain SMI1, stronger effect = lower value
# [27] = S. cerevisiae deletion strains, locus YNL128W, strain TEP1, stronger effect = lower value
compound,measurement,setting,value
Cc1nc(N=Nc2cc(S(=O)(=O)O)c3cc([N+](=O)[O-])cc(S(=O)(=O)O)c3c2)c(COP(=O)(O)O)c(C=O)c1O,normalized growth,[1],0.999
same,normalized growth,[2],1.02
same,normalized growth,[3],1
same,normalized growth,[4],0.995
same,normalized growth,[5],1.01
same,normalized growth,[6],1.02
same,normalized growth,[7],1
same,normalized growth,[8],1
same,normalized growth,[9],0.997
same,normalized growth,[10],1
same,normalized growth,[11],1.01
same,normalized growth,[12],1.01
same,normalized growth,[13],1.02
NC(N)=NC(N)=Nc1cc(Cl)cc(Cl)c1,normalized growth,[1],1
same,normalized growth,[14],1.01
same,normalized growth,[15],1
same,normalized growth,[16],1.01
same,normalized growth,[4],0.919
same,normalized growth,"S. cerevisiae deletion strains, locus YEL061C, strain CIN8, stronger effect = lower value",1.02
same,normalized growth,[7],1
same,normalized growth,[17],0.98
same,normalized growth,"S. cerevisiae deletion strains, locus YHR087W, strain rtc3, stronger effect = lower value",1.01
same,normalized growth,"S. cerevisiae deletion strains, locus YJL187C, strain SWE1, stronger effect = lower value",1.01
same,normalized growth,[18],0.999
same,normalized growth,[8],0.972
same,normalized growth,[19],0.975
same,normalized growth,"S. cerevisiae deletion strains, locus YLR058C, strain SHM2 (second series), stronger effect = lower value",0.999
same,normalized growth,"S. cerevisiae deletion strains, locus YLR085C, strain ARP6, stronger effect = lower value",1.03
same,normalized growth,[20],1
same,normalized growth,"S. cerevisiae deletion strains, locus YML094W, strain GIM5, stronger effect = lower value",1.03
same,normalized growth,"S. cerevisiae deletion strains, locus YMR219W, strain ESC1, stronger effect = lower value",0.99
same,normalized growth,[21],0.987
same,normalized growth,[22],0.889
same,normalized growth,[23],0.983
same,normalized growth,"S. cerevisiae deletion strains, locus YNL298W, strain CLA4 (second series), stronger effect = lower value",1.03
same,normalized growth,[24],0.999
same,normalized growth,"S. cerevisiae deletion strains, locus YNR030W, strain Alg12, stronger effect = lower value",1.02
same,normalized growth,[25],1.06
same,normalized growth,[13],0.884
same,normalized growth,"S. cerevisiae deletion strains, locus YPL241C, strain CIN2, stronger effect = lower value",1.01
same,normalized growth,"S. cerevisiae deletion strains, locus YPR135W, strain CTF4, stronger effect = lower value",1.15
NC(N)=Nc1ccc(Cl)cc1,normalized growth,[1],1.01
same,normalized growth,"S. cerevisiae deletion strains, locus YBR021W, strain FUR4, stronger effect = lower value",1.01
same,normalized growth,[14],1.01
same,normalized growth,"S. cerevisiae deletion strains, locus YCL029C, strain bik1, stronger effect = lower value",1
same,normalized growth,"S. cerevisiae deletion strains, locus YDL035C, strain GPR1, stronger effect = lower value",1.02
same,normalized growth,"S. cerevisiae deletion strains, locus YDL074C, strain BRE1, stronger effect = lower value",1.04
same,normalized growth,[15],1.03
same,normalized growth,[16],1.02
same,normalized growth,"S. cerevisiae deletion strains, locus YDL185W, strain tfp1, stronger effect = lower value",1.01
same,normalized growth,"S. cerevisiae deletion strains, locus YDL192W, strain arf1, stronger effect = lower value",1.01
same,normalized growth,"S. cerevisiae deletion strains, locus YDR101C, strain arx1, stronger effect = lower value",0.99
same,normalized growth,[4],1.02
same,normalized growth,"S. cerevisiae deletion strains, locus YDR162C, strain NBP2, stronger effect = lower value",1.02
same,normalized growth,"S. cerevisiae deletion strains, locus YDR318W, strain mcm21, stronger effect = lower value",0.997
same,normalized growth,"S. cerevisiae deletion strains, locus YDR388W, stronger effect = lower value",0.997
same,normalized growth,"S. cerevisiae deletion strains, locus YDR502C, strain sam2, stronger effect = lower value",1
same,normalized growth,"S. cerevisiae deletion strains, locus YER110C, stronger effect = lower value",0.996
same,normalized growth,"S. cerevisiae deletion strains, locus YER155C, strain BEM2, stronger effect = lower value",1.01
same,normalized growth,"S. cerevisiae deletion strains, locus YER167W, strain BCK2, stronger effect = lower value",1.03
same,normalized growth,"S. cerevisiae deletion strains, locus YGL078C, strain dbp3, stronger effect = lower value",0.996
same,normalized growth,"S. cerevisiae deletion strains, locus YGL086W, strain mad1, stronger effect = lower value",1
same,normalized growth,"S. cerevisiae deletion strains, locus YGL248W, strain PDE1, stronger effect = lower value",1.01
same,normalized growth,[7],1.02
same,normalized growth,"S. cerevisiae deletion strains, locus YGR135W, strain pre9, stronger effect = lower value",0.998
same,normalized growth,[26],1.03
same,normalized growth,"S. cerevisiae deletion strains, locus YGR252W, strain gcn5, stronger effect = lower value",0.972
same,normalized growth,[17],1
same,normalized growth,"S. cerevisiae deletion strains, locus YHR079C, strain IRE1 (second series), stronger effect = lower value",1
same,normalized growth,"S. cerevisiae deletion strains, locus YHR094C, strain hxt1, stronger effect = lower value",0.988
same,normalized growth,"S. cerevisiae deletion strains, locus YHR129C, strain ARP1, stronger effect = lower value",1.01
same,normalized growth,"S. cerevisiae deletion strains, locus YHR200W, strain rpn10, stronger effect = lower value",0.999
same,normalized growth,"S. cerevisiae deletion strains, locus YIL066C, strain RNR3, stronger effect = lower value",1.02
same,normalized growth,"S. cerevisiae deletion strains, locus YIL073C, strain SPO22, stronger effect = lower value",1.09
same,normalized growth,"S. cerevisiae deletion strains, locus YIL125W, strain kgd1, stronger effect = lower value",1
same,normalized growth,"S. cerevisiae deletion strains, locus YIR030C, strain dcg1, stronger effect = lower value",0.992
same,normalized growth,"S. cerevisiae deletion strains, locus YJL095W, strain BCK1, stronger effect = lower value",1.02
same,normalized growth,"S. cerevisiae deletion strains, locus YJL134W, strain LCB3, stronger effect = lower value",1.01
same,normalized growth,"S. cerevisiae deletion strains, locus YJL168C, strain set2, stronger effect = lower value",1
same,normalized growth,"S. cerevisiae deletion strains, locus YJL187C, strain SWE1 (second series), stronger effect = lower value",1.01
same,normalized growth,[18],1.17 [resistant] (active)
same,normalized growth,[8],1.01
same,normalized growth,"S. cerevisiae deletion strains, locus YKL009W, strain mrt4, stronger effect = lower value",0.987
same,normalized growth,"S. cerevisiae deletion strains, locus YKL068W, stronger effect = lower value",0.988
same,normalized growth,"S. cerevisiae deletion strains, locus YKL085W, strain MDH1 (second series), stronger effect = lower value",1.01
same,normalized growth,"S. cerevisiae deletion strains, locus YKL085W, strain MDH1, stronger effect = lower value",1.01
same,normalized growth,"S. cerevisiae deletion strains, locus YKL190W, strain CNB1, stronger effect = lower value",1.02
same,normalized growth,"S. cerevisiae deletion strains, locus YKR001C, strain vps1, stronger effect = lower value",0.999
same,normalized growth,[19],1.1
same,normalized growth,"S. cerevisiae deletion strains, locus YLR058C, strain SHM2, stronger effect = lower value",1.01
same,normalized growth,"S. cerevisiae deletion strains, locus YLR102C, strain apc9, stronger effect = lower value",0.998
same,normalized growth,[20],1.07
same,normalized growth,"S. cerevisiae deletion strains, locus YLR268W, strain sec22, stronger effect = lower value",0.996
same,normalized growth,"S. cerevisiae deletion strains, locus YLR330W, strain CHS5, stronger effect = lower value",1.02
same,normalized growth,"S. cerevisiae deletion strains, locus YLR342W, strain FKS1 (second series), stronger effect = lower value",1.05
same,normalized growth,"S. cerevisiae deletion strains, locus YLR371W, strain rom2, stronger effect = lower value",0.996
same,normalized growth,"S. cerevisiae deletion strains, locus YLR418C, strain cdc73, stronger effect = lower value",1
same,normalized growth,"S. cerevisiae deletion strains, locus YML016C, strain PPZ1, stronger effect = lower value",1.02
same,normalized growth,"S. cerevisiae deletion strains, locus YML032C, strain rad52, stronger effect = lower value",0.961
same,normalized growth,"S. cerevisiae deletion strains, locus YML124C, strain tub3, stronger effect = lower value",0.99
same,normalized growth,"S. cerevisiae deletion strains, locus YMR078C, strain ctf18, stronger effect = lower value",0.995
same,normalized growth,"S. cerevisiae deletion strains, locus YMR223W, strain ubp8, stronger effect = lower value",0.998
same,normalized growth,[21],1.02
same,normalized growth,[22],1.01
same,normalized growth,"S. cerevisiae deletion strains, locus YNL067W, strain RPL9B, stronger effect = lower value",1.01
same,normalized growth,[27],1.05
same,normalized growth,[23],1.02
same,normalized growth,"S. cerevisiae deletion strains, locus YNL233W, strain BNI4, stronger effect = lower value",1.01
same,normalized growth,"S. cerevisiae deletion strains, locus YNL250W, strain rad50, stronger effect = lower value",0.984
same,normalized growth,"S. cerevisiae deletion strains, locus YNL271C, strain bni1, stronger effect = lower value",1
same,normalized growth,"S. cerevisiae deletion strains, locus YNL298W, strain CLA4, stronger effect = lower value",0.997
same,normalized growth,"S. cerevisiae deletion strains, locus YNL307C, strain MCK1, stronger effect = lower value",1
same,normalized growth,[24],1.01
same,normalized growth,"S. cerevisiae deletion strains, locus YNR052C, strain pop2, stronger effect = lower value",0.993
same,normalized growth,[25],1.18
same,normalized growth,"S. cerevisiae deletion strains, locus YOL012C, strain htz1",1.11
same,normalized growth,"S. cerevisiae deletion strains, locus YOL147C, strain pex11, stronger effect = lower value",0.995
same,normalized growth,"S. cerevisiae deletion strains, locus YOR061W, strain CKA2, stronger effect = lower value",1.02
same,normalized growth,"S. cerevisiae deletion strains, locus YOR069W, strain VPS5, stronger effect = lower value",1.11 [resistant] (active)
same,normalized growth,"S. cerevisiae deletion strains, locus YOR136W, strain idh2, stronger effect = lower value",0.997
same,normalized growth,"S. cerevisiae deletion strains, locus YOR144C, strain elg1, stronger effect = lower value",0.984
same,normalized growth,"S. cerevisiae deletion strains, locus YOR184W, strain ser1, stronger effect = lower value",1.02
same,normalized growth,"S. cerevisiae deletion strains, locus YOR316C, strain cot1, stronger effect = lower value",1
same,normalized growth,[13],1.05
same,normalized growth,"S. cerevisiae deletion strains, locus YPR119W, strain clb2, stronger effect = lower value",0.988
same,normalized growth,"S. cerevisiae deletion strains, locus YPR141C, strain kar3, stronger effect = lower value",0.997
same,normalized growth,"S. cerevisiae deletion strains, locus YPR163C, strain tif3, stronger effect = lower value",0.997
same,normalized growth,"S. cerevisiae deletion strains, locus YPR167C, strain met16, stronger effect = lower value",0.997
same,normalized growth,"S. cerevisiae deletion strains, strain wtn01, stronger effect = lower value",0.999
same,normalized growth,"S. cerevisiae strains, strain wild type, stronger effect = lower value",1.01
NC(N)=NC(N)=Nc1cccc(Cl)c1,normalized growth,[1],1.01
same,normalized growth,[2],1
same,normalized growth,[3],1.01
same,normalized growth,[5],0.999
same,normalized growth,[6],0.993
same,normalized growth,[8],1
same,normalized growth,[21],0.999
same,normalized growth,[27],1.03
same,normalized growth,[23],1
same,normalized growth,[9],1.01
same,normalized growth,[10],1.04
same,normalized growth,[11],1.01
same,normalized growth,[24],0.995
same,normalized growth,[12],1.05
same,normalized growth,[13],1
CC(=O)NC(CS)C(=O)O (stereo unspecified),normalized growth,[2],0.975
same,normalized growth,[3],0.993
same,normalized growth,[5],1.03
same,normalized growth,[6],0.994
same,normalized growth,[26],1.02
same,normalized growth,[21],0.988
same,normalized growth,[23],0.979
same,normalized growth,[9],0.974
same,normalized growth,[10],0.988
same,normalized growth,[11],0.983
same,normalized growth,[12],0.996
COC(=O)C(N)Cc1ccc(Cl)cc1 (stereo unspecified),normalized growth,[2],0.998
same,normalized growth,[3],0.993
same,normalized growth,[5],0.976
same,normalized growth,[6],0.988
same,normalized growth,[26],0.99
same,normalized growth,[23],1.01
same,normalized growth,[9],0.965
same,normalized growth,[10],0.965
same,normalized growth,[11],0.984
same,normalized growth,[12],0.91
